The record followed here is PubChem BioAssay (NCI).

Among the test systems are NCI-H23 lung; NCI-H226 lung; NCI-H322M lung; HOP-62 NSCLC; NCI-H460 lung; A549/ATCC NSCLC; 786-0 renal; COLO 205 colon; DU-145 prostate; K-562 leukemia; MALME-3M melanoma; MDA-MB-231 breast; RXF 393 renal; SF-268 CNS; SF-295 CNS; SF-539 CNS; M14 melanoma; UACC-257 melanoma.
Common to all, as to assay: NCI-60 one-dose screen, 48 h (100 = growth as untreated, 0 = no growth, -100 = all killed)
What all share (settings): 10 µM unless noted

Structures are written as SMILES. Compounds without any hit were thinned out: in the full panel of roughly 83,000, 20% have a hit.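 Activity criterion: percent growth below 10, measured after cells in 96-well plates were exposed to a single compound concentration for 48 hours.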 Values without a mark were called inactive. Activity calls are given as the source filed them.

`COc1cc2c(c3c1c(=O)c1cccc(F)c1n3C)C=CC(C)(C)O2`: the growth with NCI-H23 lung was 99%; in the assay with NCI-H226 lung, 110%; with NCI-H322M lung, 79.5%; in the assay with HOP-62 NSCLC it was 99.2%; with NCI-H460 lung it was 102%; in the assay on A549/ATCC NSCLC, 89.4%. The growth in the assay with 786-0 renal was 103%; with COLO 205 colon, 102%; with DU-145 prostate, 92.9%; with K-562 leukemia it was 74.6%; with MALME-3M melanoma, 75.9%; in the assay with MDA-MB-231 breast, 58.4%. In addition, the growth with RXF 393 renal was 88.8%; with SF-268 CNS, 102%; with SF-295 CNS, 91.8%; in the assay with SF-539 CNS, 89%; in the assay with M14 melanoma, 101%.

`N#CCc1ncc(-c2ccc(C(F)(F)F)cc2)c(NC2CCCCCC2)n1`: the growth was 25.7% [100 µM] in the assay with NCI-H23 lung; 55.3% [100 µM] with NCI-H226 lung; 68.1% [100 µM] with NCI-H322M lung; 71.7% [100 µM] with HOP-62 NSCLC; 8.28% [100 µM] (active) in the assay with NCI-H460 lung; 21.1% [100 µM] with A549/ATCC NSCLC. For the same compound, the growth in the assay with 786-0 renal is 28.6% [100 µM]; in the assay with COLO 205 colon, 18.7% [100 µM]; in the assay with DU-145 prostate, 28.5% [100 µM]; in the assay with K-562 leukemia, 4.45% [100 µM] (active); with MALME-3M melanoma, 25.7% [100 µM]; in the assay with MDA-MB-231 breast it was 37.4% [100 µM]. The growth was 36.4% [100 µM] in the assay with RXF 393 renal; 30.5% [100 µM] in the assay with SF-268 CNS; 67.2% [100 µM] in the assay with SF-539 CNS; 23.3% [100 µM] with UACC-257 melanoma; 19% [100 µM] in the assay on M14 melanoma.

Regarding `CC#Cc1nc(Nc2cc(C)[nH]n2)c2ccccc2n1`, the growth with NCI-H23 lung is 2.12% [100 µM] (active); in the assay with NCI-H226 lung it was -27.7% [100 µM] (active); in the assay with NCI-H322M lung, 9.12% [100 µM] (active); in the assay on HOP-62 NSCLC, -23.1% [100 µM] (active); in the assay with NCI-H460 lung, 3.75% [100 µM] (active); in the assay with A549/ATCC NSCLC, 1.41% [100 µM] (active). Also, the growth with 786-0 renal was 7.19% [100 µM] (active); in the assay on COLO 205 colon, -100% [100 µM] (active); in the assay on DU-145 prostate it was -4.22% [100 µM] (active); with K-562 leukemia, 9.48% [100 µM] (active); in the assay with MALME-3M melanoma it was -45.3% [100 µM] (active); in the assay on MDA-MB-231 breast, -34.5% [100 µM] (active). Also, the growth in the assay on RXF 393 renal is -51% [100 µM] (active); in the assay on SF-268 CNS, -72.5% [100 µM] (active); in the assay with SF-539 CNS it was 1.15% [100 µM] (active); in the assay on UACC-257 melanoma, -19.9% [100 µM] (active); in the assay on M14 melanoma, -27.3% [100 µM] (active).

`CC(=O)Nc1ccc(S(=O)(=O)Cl)cc1`: the growth in the assay with NCI-H23 lung was 112%; with NCI-H226 lung, 95.5%; with NCI-H322M lung, 111%; in the assay with HOP-62 NSCLC, 102%; in the assay on NCI-H460 lung, 102%; in the assay with A549/ATCC NSCLC, 104%. For the same compound, the growth with 786-0 renal was 104%; in the assay on COLO 205 colon, 108%; in the assay with DU-145 prostate it was 107%; in the assay with K-562 leukemia, 98.1%; in the assay with MALME-3M melanoma it was 111%; in the assay with MDA-MB-231 breast it was 118%. Besides, the growth in the assay with RXF 393 renal is 96.2%; with SF-268 CNS, 109%; in the assay with SF-539 CNS, 100%; in the assay on UACC-257 melanoma it was 131%; in the assay with M14 melanoma, 118%.

As for `C=CCNCCC#N`, the growth in the assay on NCI-H23 lung is 113%; with NCI-H226 lung it was 92.9%; with NCI-H322M lung, 115%; in the assay with HOP-62 NSCLC, 105%; in the assay on NCI-H460 lung, 111%; with A549/ATCC NSCLC it was 99.2%. Further, the growth is 102% with 786-0 renal; 116% with COLO 205 colon; 113% with DU-145 prostate; 109% in the assay with K-562 leukemia; 114% with MALME-3M melanoma; 119% with MDA-MB-231 breast. In addition, the growth with RXF 393 renal was 109%; in the assay with SF-268 CNS, 112%; in the assay with SF-539 CNS it was 107%; in the assay with UACC-257 melanoma it was 111%; in the assay on M14 melanoma, 101%.

With `COC(=O)[C@H](Cc1cn(C)cn1)NC(=O)[C@H](CC(=O)OCc1ccccc1)NC(=O)Nc1cc(C(F)(F)F)cc(C(F)(F)F)c1`, the growth in the assay with NCI-H23 lung was -83.9% [100 µM] (active); in the assay on NCI-H226 lung, -52.9% [100 µM] (active); with NCI-H322M lung it was -96.7% [100 µM] (active); in the assay with HOP-62 NSCLC, -100% [100 µM] (active); with NCI-H460 lung it was -62.8% [100 µM] (active); in the assay with A549/ATCC NSCLC it was -80.9% [100 µM] (active). In addition, the growth in the assay on 786-0 renal was -92% [100 µM] (active); in the assay with COLO 205 colon, -93.7% [100 µM] (active); with DU-145 prostate it was -94.5% [100 µM] (active); with K-562 leukemia it was -60.2% [100 µM] (active); in the assay on MALME-3M melanoma, -94.4% [100 µM] (active); in the assay with MDA-MB-231 breast, -93% [100 µM] (active). For the same compound, the growth was -81.8% [100 µM] (active) in the assay on RXF 393 renal; -91.4% [100 µM] (active) with SF-268 CNS; -94.6% [100 µM] (active) with SF-539 CNS; -94.9% [100 µM] (active) in the assay on UACC-257 melanoma; -93.6% [100 µM] (active) with M14 melanoma.

Regarding `COC(=O)C(C(=O)OC)C(Br)C(Br)C(Br)c1ccccc1` (stereo unspecified), the growth in the assay on NCI-H23 lung was 108%; in the assay on NCI-H226 lung it was 96.5%; with NCI-H322M lung, 113%; in the assay on HOP-62 NSCLC, 144%; with NCI-H460 lung, 108%; in the assay with A549/ATCC NSCLC, 96%. Also, the growth with 786-0 renal was 96.3%; in the assay on COLO 205 colon, 71.2%; with DU-145 prostate, 89.5%; with K-562 leukemia it was 24.8%; in the assay on MALME-3M melanoma, 101%; in the assay with MDA-MB-231 breast, 117%. Besides, the growth in the assay with RXF 393 renal was 57.5%; in the assay with SF-268 CNS, 99.2%; in the assay on SF-539 CNS, 98%; with UACC-257 melanoma it was 82.7%; in the assay on M14 melanoma it was 104%.

With `Cc1c(C(N)=O)sc2c1c(=O)n(Cc1ccccc1)c1nnc(S(C)(=O)=O)n21`, the growth was 97.1% in the assay on NCI-H23 lung; 96.2% in the assay on NCI-H226 lung; 107% in the assay with NCI-H322M lung; 78.8% in the assay with HOP-62 NSCLC; 91.3% in the assay with NCI-H460 lung; 102% with A549/ATCC NSCLC. The growth is 108% in the assay on 786-0 renal; 93.8% in the assay on COLO 205 colon; 101% in the assay with DU-145 prostate; 92.4% in the assay with MALME-3M melanoma; 101% in the assay on MDA-MB-231 breast; 49.3% in the assay on RXF 393 renal. Further, the growth in the assay on SF-268 CNS was 96.7%; with SF-295 CNS it was 89.4%; in the assay on UACC-257 melanoma, 80.8%; in the assay with M14 melanoma, 76%.

`O=C1C=C(OCC=C(C(F)(F)F)C(F)(F)F)c2ccccc2C1=O`: the growth in the assay with NCI-H23 lung was 19.1%; in the assay on NCI-H226 lung, 14.7%; in the assay on NCI-H322M lung it was 90.5%; with HOP-62 NSCLC, 66.6%; in the assay on NCI-H460 lung, 59%; in the assay on A549/ATCC NSCLC, 82.9%. For the same compound, the growth in the assay on 786-0 renal is -19.8% (active); in the assay with COLO 205 colon, 52.7%; in the assay with DU-145 prostate it was -15% (active); in the assay with K-562 leukemia, -15.5% (active); in the assay on MALME-3M melanoma it was -34.8% (active); in the assay with MDA-MB-231 breast, 7.59% (active). Also, the growth in the assay on RXF 393 renal was -82.5% (active); in the assay with SF-268 CNS it was 0.611% (active); in the assay on UACC-257 melanoma it was 45.8%; in the assay on M14 melanoma it was 26%.
